# Measurements taken from PubChem BioAssay (Tox21).
# Inconclusive results are not listed. A call without a number means that no potency is given here. Calls of active or inactive are those of the source. Calls come from the whole dose curve; as a rule, active = well fitted inhibition curve with a large enough effect in the repeat runs; inconclusive = weak or mixed curves; inactive = no such curve, though single readings can be large or run the other way.
# Target: Estrogen receptor (Homo sapiens) (UniProt P03372)
# Sequence (P03372 whole entry, looked up): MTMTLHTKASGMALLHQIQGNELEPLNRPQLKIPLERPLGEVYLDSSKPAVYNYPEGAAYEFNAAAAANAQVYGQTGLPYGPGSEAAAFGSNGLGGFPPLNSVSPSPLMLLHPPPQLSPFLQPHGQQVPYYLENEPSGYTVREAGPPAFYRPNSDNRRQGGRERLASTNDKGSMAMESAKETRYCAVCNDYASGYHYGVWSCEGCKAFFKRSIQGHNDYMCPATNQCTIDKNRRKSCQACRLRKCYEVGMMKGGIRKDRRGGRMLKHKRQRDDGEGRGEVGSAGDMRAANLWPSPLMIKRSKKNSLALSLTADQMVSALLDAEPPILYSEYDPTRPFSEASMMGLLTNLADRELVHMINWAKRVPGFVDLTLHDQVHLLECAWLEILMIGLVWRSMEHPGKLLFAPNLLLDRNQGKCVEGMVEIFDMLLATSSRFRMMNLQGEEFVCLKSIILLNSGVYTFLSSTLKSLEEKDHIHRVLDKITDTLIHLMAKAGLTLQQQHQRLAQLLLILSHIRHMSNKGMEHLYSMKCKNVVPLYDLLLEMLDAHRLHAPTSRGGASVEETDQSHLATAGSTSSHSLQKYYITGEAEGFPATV
# Assay: qHTS assay to identify small molecule antagonists of the estrogen receptor alpha (ER-alpha) signaling pathway using the BG1 cell line in the presence of 0.1 nM 17-beta-estradiol (AID 1259244); note: nearly all actives have a fitted effect of over 50% in size
# Details: VM7Luc4E2 (BG1) ERE-luciferase, antagonist mode, 0.1 nM E2, 22 h; series mostly up to 92.4 µM
# Procedure, shortened: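 VM7Luc4E2; 4xERE-luciferase; 0.1 nM E2 final; 22 h co-incubation, 37C; ONE-Glo luminescence after 30 min at room temperature.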
row,Compound,Potency
1,CCCCCCCCC(=O)OCC,inactive
2,CCN1CN(CC)CN(CC)C1,inactive
3,CCCOC(=O)CCCCC(=O)OCCC,inactive
4,CCCCOC(=O)C(C)OC(=O)CCC (configuration not stated),inactive
5,CCCO,inactive
6,Cc1cc(O)c2c(c1)C(=O)c1cccc(O)c1C2=O,inactive
7,CC(C)CCCCCCOC(=O)C1CCCCC1C(=O)OCCCCCCC(C)C (configuration not stated),inactive
